Assay results reported in the supplement of paper PMC10849652.
About 7,900 targets were measured; listed, in parts, are those with a hit and a random draw of the rest. About 0.6% of all pairs of compound and target were hits.

Columns and labels:
Test in all cases: log2 fold change, soluble protein after heating vs DMSO (PISA); higher = thermal stabilisation; K562 cells, 10 uM, 30 min; active = over 0.2 and 3.5 SD of the protein, either way, in both replicates (recomputed)
[1] = compound: C1=CC=C(C=C1)[C@H](COC2=CC3=C(C=C2)NC(=O)N3)NC(=O)C4=CC=CN(C4=O)CC5=CC(=C(C=C5)F)F
How it was run: (§1)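 Soluble protein was quantified by TMTpro 16plex LC-MS/MS after channel sums were equalised. It was obtained as the supernatant after 21,000xg for 90 min from pooled aliquots of K562 cells (2×10^6 cells/mL, 10 μM compound, 30 min) heated for 3 min across 48°C-58°C and extracted in PBS with 0.5% NP-40 at 4°C. Thermal stability values are relative to control samples and come from duplicates. They are given as log2 fold changes.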

[2] = compound: CC1=C(SC2=C1C(=N[C@H](C3=NN=C(N32)C)CC(=O)N)C4=CC=C(C=C4)Cl)C
How it was run: as §1

[3] = compound: CC1=C2C(=CC=C1)N=C(N(C2=O)C3=CC=CC=C3C)CN4C=NC5=C(N=CN=C54)N
How it was run: as §1

[4] = compound: Cc1sc2c(c1C)C(c1ccc(Cl)cc1)=N[C@@H](CC(=O)OC(C)(C)C)c1nnc(C)n1-2
How it was run: as §1

[5] = compound: c1ccc([C@@H]2C[C@H]2NC2CCNCC2)cc1
How it was run: as §1

Measured: log2 fold change

EFL1 (UniProt Q7Z2Z2)
inactive: [1] -0.042 | [2] 0.051 | [3] 0.083 | [4] 0.008 | [5] -0.017

EIF4E isoform 2 (UniProt P06730)
inactive: [1] 0.029 | [2] -0.026 | [3] -0.002 | [4] -0.144 | [5] 0.009

CTNNB1 (UniProt P35222)
inactive: [1] -0.039 | [2] 0.101 | [3] 0.312 | [4] -0.062 | [5] -0.149

FAM3A (UniProt P98173)
inactive: [1] -0.01 | [2] -0.001 | [3] 0.038 | [4] -0.051 | [5] -0.014

DDX39A (UniProt O00148)
inactive: [1] -0.174 | [2] 0.063 | [3] 0.025 | [4] 0.015 | [5] -0.01

DNAJC19 (UniProt Q96DA6)
inactive: [1] 0.025 | [2] 0.021 | [3] 0.05 | [4] 0 | [5] -0.041

DCTN1 isoform 4 (UniProt Q14203)
inactive: [1] -0.052 | [2] -0.021 | [3] 0.096 | [4] 0.044 | [5] -0.008

DYNC1I2 isoform 5 (UniProt Q13409)
inactive: [1] 0.019 | [2] 0.021 | [3] -0.006 | [4] -0.033 | [5] -0.019

EXOSC10 (UniProt Q01780)
inactive: [1] 0.162 | [2] 0.184 | [3] 0.284 | [4] 0.03 | [5] -0.041

DCAF13 (UniProt Q9NV06)
inactive: [1] 0.105 | [2] -0.221 | [3] -0.152 | [4] 0.128 | [5] 0

EEF1AKNMT (UniProt Q8N6R0)
inactive: [1] -0.146 | [2] 0.049 | [3] 0.121 | [4] 0.028 | [5] -0.063

CTSH (UniProt P09668)
inactive: [1] 0 | [2] -0.046 | [3] -0.038 | [4] -0.035 | [5] 0.055

DFFB (UniProt O76075)
inactive: [1] -0.027 | [2] 0.099 | [3] 0.048 | [4] 0.202 | [5] 0.049

DAXX (UniProt Q9UER7)
inactive: [1] 0.166 | [2] 0.178 | [3] 0.197 | [4] 0.017 | [5] -0.101

EEA1 (UniProt Q15075)
inactive: [1] 0.022 | [2] -0.015 | [3] 0.011 | [4] 0.021 | [5] 0.038

DENND10 (UniProt Q8TCE6)
inactive: [1] 0.035 | [2] 0.083 | [3] 0.103 | [4] 0.057 | [5] -0.008

DHCR24 (UniProt Q15392)
inactive: [1] 0.099 | [2] -0.035 | [3] 0.14 | [4] 0.036 | [5] -0.012

CTSZ (UniProt Q9UBR2)
inactive: [1] -0.003 | [2] 0.009 | [3] 0.032 | [4] 0.039 | [5] -0.01

DDOST (UniProt P39656)
inactive: [1] 0.018 | [2] -0.009 | [3] -0.078 | [4] -0.022 | [5] 0

DNAH10 (UniProt Q8IVF4)
inactive: [1] 0.09 | [2] 0.103 | [3] 0.062 | [4] -0.131 | [5] 0.031

DTWD1 (UniProt Q8N5C7)
inactive: [1] -0.051 | [2] -0.011 | [3] 0.152 | [4] -0.056 | [5] 0.07

ERLIN1 (UniProt O75477)
inactive: [1] -0.007 | [2] -0.036 | [3] 0.002 | [4] -0.038 | [5] -0.026

EIF4G1 isoform 8 (UniProt Q04637)
inactive: [1] -0.074 | [2] -0.016 | [3] -0.036 | [4] 0.135 | [5] -0.002

DDX5 (UniProt P17844)
inactive: [1] -0.061 | [2] 0.008 | [3] 0.067 | [4] -0.027 | [5] 0.038

DDX46 (UniProt Q7L014)
inactive: [1] -0.059 | [2] 0.09 | [3] 0.184 | [4] -0.064 | [5] 0

FAAP100 (UniProt Q0VG06)
inactive: [1] -0.243 | [2] 0.078 | [3] 0.017 | [4] -0.073 | [5] 0.067

CTSV (UniProt O60911)
inactive: [1] -0.02 | [2] -0.087 | [3] 0.021 | [4] -0.065 | [5] 0.005

EEF1D isoform 2 (UniProt P29692)
inactive: [1] -0.031 | [2] 0.003 | [3] 0.073 | [4] 0.012 | [5] -0.011

DNAJC7 (UniProt Q99615)
inactive: [1] -0.045 | [2] 0.043 | [3] 0.072 | [4] -0.013 | [5] 0

DAB2 (UniProt P98082)
inactive: [1] -0.039 | [2] 0.051 | [3] 0.1 | [4] 0.121 | [5] 0.094

FAM122A (UniProt Q96E09)
inactive: [1] 0.008 | [2] -0.055 | [3] -0.022 | [4] 0.158 | [5] 0.083

EXOC4 (UniProt Q96A65)
inactive: [1] -0.05 | [2] 0.052 | [3] 0.015 | [4] 0.081 | [5] -0.049

EGR1 (UniProt P18146)
Sequence of UniProt P18146 (P18146 whole entry, looked up): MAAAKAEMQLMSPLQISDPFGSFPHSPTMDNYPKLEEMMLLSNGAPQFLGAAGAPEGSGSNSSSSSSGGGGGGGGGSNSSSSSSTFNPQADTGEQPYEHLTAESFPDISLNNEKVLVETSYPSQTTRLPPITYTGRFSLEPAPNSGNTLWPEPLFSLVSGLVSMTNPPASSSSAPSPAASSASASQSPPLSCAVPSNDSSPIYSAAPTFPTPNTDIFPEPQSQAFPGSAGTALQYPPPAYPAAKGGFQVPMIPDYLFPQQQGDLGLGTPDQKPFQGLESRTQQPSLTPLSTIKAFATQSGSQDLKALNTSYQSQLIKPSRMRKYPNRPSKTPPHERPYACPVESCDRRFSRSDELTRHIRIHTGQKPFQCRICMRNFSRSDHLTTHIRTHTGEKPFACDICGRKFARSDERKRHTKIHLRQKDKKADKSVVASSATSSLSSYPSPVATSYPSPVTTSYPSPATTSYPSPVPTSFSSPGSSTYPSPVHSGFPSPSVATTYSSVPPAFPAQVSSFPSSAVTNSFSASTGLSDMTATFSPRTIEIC
inactive: [1] 0.034 | [2] 0.241 | [3] -0.097 | [4] 0.705 | [5] 0.07

EEF1A1 (UniProt P68104)
inactive: [1] 0.112 | [2] 0.212 | [3] -0.097 | [4] 0.125 | [5] -0.471

DBNL isoform 3 (UniProt Q9UJU6)
inactive: [1] -0.096 | [2] 0.002 | [3] 0.045 | [4] 0.029 | [5] 0.01

FAM160A2 isoform 2 (UniProt Q8N612)
inactive: [1] -0.027 | [2] -0.054 | [3] 0.343 | [4] 0.148 | [5] -0.344

EXTL2 (UniProt Q9UBQ6)
inactive: [1] 0.028 | [2] 0.106 | [3] 0.003 | [5] -0.211
active: [4] 0.316

ESYT1 isoform 2 (UniProt Q9BSJ8)
Sequence of UniProt Q9BSJ8 (Q9BSJ8 whole entry, looked up): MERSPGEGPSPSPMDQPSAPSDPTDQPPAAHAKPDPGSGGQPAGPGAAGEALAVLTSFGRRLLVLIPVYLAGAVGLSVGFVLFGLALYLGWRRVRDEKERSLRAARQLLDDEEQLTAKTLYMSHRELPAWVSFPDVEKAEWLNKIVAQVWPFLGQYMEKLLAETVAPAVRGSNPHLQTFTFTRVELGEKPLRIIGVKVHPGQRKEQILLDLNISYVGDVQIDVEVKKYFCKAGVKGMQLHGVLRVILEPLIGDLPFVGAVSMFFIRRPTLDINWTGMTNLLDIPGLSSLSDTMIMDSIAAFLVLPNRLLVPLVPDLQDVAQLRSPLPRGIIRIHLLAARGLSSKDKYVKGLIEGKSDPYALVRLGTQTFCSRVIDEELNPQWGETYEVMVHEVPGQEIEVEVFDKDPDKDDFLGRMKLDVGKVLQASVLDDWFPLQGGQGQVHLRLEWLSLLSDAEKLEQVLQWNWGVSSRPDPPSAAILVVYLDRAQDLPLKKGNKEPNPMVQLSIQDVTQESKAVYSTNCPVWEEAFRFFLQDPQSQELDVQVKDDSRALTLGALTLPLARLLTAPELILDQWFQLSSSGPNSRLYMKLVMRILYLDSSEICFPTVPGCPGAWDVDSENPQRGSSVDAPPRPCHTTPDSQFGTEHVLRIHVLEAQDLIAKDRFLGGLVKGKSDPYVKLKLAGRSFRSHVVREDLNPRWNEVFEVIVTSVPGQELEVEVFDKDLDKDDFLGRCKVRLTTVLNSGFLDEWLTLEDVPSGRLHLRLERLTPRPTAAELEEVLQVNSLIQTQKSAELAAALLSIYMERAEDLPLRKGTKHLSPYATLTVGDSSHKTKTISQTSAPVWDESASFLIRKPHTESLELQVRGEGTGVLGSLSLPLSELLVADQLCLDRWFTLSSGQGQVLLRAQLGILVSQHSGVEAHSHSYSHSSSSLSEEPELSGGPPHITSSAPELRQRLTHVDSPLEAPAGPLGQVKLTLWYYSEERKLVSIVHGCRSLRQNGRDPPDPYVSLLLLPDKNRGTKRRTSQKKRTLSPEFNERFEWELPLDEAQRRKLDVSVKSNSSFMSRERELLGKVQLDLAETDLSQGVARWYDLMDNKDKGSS
inactive: [1] -0.063 | [2] -0.046 | [3] 0.018 | [4] 0.008 | [5] -0.046

EZH2 isoform 2 (UniProt Q15910)
inactive: [1] 0.023 | [2] -0.056 | [3] -0.14 | [4] 0.016 | [5] -0.034

EOGT (UniProt Q5NDL2)
inactive: [1] 0.013 | [2] -0.074 | [3] 0.056 | [4] -0.032 | [5] 0.077

DOLPP1 (UniProt Q86YN1)
inactive: [1] -0.028 | [2] 0.02 | [3] -0.107 | [4] 0.062 | [5] 0.153

EFCAB14 (UniProt O75071)
active: [2] -0.293
inactive: [1] 0.045 | [3] 0.016 | [4] 0.018 | [5] 0.321

EHD2 (UniProt Q9NZN4)
inactive: [1] -0.018 | [2] 0.049 | [3] 0.022 | [4] -0.019 | [5] -0.049

EGLN1 (UniProt Q9GZT9)
inactive: [1] 0.055 | [2] 0.06 | [3] 0.013 | [4] 0.008 | [5] 0.019

ERCC2 (UniProt P18074)
inactive: [1] 0 | [2] -0.025 | [3] -0.044 | [4] -0.104 | [5] 0.05

ERCC6 (UniProt Q03468)
inactive: [1] 0.013 | [2] -0.025 | [3] -0.018 | [4] -0.008 | [5] 0.151

EIF2AK1 (UniProt Q9BQI3)
inactive: [1] 0.025 | [2] -0.036 | [3] -0.051 | [4] 0.025 | [5] 0.018

EIF4G3 isoform 3 (UniProt O43432)
inactive: [1] -0.021 | [2] 0.021 | [3] 0.184 | [4] 0.038 | [5] -0.06

DNAJC24 (UniProt Q6P3W2)
inactive: [1] 0.05 | [2] 0.072 | [3] 0.025 | [4] -0.002 | [5] 0.054

CTU1 (UniProt Q7Z7A3)
Sequence of UniProt Q7Z7A3 (Q7Z7A3 whole entry, looked up): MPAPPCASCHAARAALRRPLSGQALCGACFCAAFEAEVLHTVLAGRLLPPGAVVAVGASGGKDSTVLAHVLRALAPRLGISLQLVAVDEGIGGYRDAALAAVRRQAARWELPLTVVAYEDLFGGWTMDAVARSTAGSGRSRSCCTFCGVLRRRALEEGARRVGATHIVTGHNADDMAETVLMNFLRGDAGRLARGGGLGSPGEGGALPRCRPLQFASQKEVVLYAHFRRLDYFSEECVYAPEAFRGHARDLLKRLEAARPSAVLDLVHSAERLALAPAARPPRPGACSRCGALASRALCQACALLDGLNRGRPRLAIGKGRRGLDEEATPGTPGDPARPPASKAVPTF
inactive: [1] -0.061 | [2] 0.025 | [3] 0.052 | [4] -0.006 | [5] -0.051

DEGS1 (UniProt O15121)
inactive: [1] 0.083 | [2] 0.04 | [3] -0.001 | [4] 0.122 | [5] 0.052

DMXL1 (UniProt Q9Y485)
Sequence of UniProt Q9Y485 (Q9Y485 whole entry, looked up): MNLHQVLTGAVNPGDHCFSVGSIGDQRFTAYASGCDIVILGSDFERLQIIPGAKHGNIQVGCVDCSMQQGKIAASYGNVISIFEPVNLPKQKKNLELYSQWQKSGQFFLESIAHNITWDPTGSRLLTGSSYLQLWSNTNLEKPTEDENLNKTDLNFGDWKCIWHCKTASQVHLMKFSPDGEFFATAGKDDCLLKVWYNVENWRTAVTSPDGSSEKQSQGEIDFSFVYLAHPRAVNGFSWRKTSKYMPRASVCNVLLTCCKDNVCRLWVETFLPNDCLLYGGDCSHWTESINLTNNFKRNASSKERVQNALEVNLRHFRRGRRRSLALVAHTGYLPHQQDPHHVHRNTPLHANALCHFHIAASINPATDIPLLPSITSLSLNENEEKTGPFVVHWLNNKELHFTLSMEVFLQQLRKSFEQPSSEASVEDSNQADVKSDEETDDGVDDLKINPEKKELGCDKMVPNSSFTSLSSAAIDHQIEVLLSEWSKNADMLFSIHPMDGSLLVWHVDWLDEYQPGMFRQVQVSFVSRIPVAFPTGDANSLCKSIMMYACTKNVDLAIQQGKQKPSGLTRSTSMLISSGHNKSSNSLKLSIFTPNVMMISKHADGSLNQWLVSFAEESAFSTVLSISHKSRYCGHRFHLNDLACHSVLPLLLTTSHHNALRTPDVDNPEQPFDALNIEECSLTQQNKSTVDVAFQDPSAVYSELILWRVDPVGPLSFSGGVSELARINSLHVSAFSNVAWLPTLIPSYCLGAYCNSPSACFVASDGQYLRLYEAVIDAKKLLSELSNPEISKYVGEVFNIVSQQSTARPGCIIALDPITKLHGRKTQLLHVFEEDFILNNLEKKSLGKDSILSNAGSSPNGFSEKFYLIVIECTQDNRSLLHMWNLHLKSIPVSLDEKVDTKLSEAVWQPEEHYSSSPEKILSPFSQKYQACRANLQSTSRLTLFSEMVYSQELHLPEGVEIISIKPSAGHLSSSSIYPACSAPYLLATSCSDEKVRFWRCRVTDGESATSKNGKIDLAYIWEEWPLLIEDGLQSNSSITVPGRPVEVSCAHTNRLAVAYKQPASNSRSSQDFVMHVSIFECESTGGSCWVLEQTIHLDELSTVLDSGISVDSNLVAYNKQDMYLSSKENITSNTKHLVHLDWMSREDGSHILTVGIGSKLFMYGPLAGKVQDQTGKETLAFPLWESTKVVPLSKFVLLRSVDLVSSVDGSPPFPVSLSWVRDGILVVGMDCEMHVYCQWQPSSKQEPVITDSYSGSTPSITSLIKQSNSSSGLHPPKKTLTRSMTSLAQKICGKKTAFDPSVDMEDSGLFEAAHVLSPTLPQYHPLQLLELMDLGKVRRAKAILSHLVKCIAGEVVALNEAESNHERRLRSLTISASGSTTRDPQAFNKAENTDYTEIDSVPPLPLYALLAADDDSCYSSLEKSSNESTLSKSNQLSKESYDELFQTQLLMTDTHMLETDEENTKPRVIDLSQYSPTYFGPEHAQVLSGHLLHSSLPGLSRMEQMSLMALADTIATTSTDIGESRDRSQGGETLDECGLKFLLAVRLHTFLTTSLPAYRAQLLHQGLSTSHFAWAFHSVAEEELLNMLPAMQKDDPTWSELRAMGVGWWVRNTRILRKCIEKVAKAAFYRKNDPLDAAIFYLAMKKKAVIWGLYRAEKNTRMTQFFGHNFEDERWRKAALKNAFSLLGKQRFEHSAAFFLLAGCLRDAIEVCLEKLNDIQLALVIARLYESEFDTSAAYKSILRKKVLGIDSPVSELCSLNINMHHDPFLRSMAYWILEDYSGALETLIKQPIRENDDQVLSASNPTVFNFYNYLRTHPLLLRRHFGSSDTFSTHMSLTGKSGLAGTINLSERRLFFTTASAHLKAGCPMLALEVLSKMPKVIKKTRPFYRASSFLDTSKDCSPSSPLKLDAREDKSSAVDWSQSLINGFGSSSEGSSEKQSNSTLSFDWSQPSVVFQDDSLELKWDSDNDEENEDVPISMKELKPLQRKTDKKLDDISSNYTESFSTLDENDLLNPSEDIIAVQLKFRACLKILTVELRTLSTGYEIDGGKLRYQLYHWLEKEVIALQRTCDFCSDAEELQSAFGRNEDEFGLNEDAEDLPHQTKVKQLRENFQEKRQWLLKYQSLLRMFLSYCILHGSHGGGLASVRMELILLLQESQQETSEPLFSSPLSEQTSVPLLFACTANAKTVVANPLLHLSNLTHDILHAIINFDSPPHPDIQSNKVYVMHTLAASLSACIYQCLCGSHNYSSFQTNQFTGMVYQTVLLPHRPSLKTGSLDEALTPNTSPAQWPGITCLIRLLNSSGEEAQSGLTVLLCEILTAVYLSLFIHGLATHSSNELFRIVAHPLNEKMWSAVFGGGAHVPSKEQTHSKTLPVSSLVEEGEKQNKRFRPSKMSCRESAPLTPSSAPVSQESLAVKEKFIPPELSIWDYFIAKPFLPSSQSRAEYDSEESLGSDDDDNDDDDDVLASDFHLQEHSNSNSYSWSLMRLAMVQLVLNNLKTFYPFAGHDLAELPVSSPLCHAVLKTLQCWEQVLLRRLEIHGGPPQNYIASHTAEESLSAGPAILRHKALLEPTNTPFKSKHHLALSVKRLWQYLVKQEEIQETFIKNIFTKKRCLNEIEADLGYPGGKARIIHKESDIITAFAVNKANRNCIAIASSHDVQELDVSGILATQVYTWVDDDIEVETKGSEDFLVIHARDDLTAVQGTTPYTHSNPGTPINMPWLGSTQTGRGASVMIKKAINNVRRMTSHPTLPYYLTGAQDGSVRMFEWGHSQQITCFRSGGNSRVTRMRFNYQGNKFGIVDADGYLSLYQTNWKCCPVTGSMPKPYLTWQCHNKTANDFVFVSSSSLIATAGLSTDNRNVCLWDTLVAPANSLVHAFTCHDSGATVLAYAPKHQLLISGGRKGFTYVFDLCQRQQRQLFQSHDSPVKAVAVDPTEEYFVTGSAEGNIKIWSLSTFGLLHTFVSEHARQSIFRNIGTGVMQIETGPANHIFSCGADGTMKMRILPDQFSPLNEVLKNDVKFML
inactive: [1] -0.017 | [2] 0.003 | [3] 0.071 | [4] -0.016 | [5] -0.05

FAM118B (UniProt Q9BPY3)
inactive: [1] -0.276 | [2] -0.01 | [3] 0.208 | [4] -0.019 | [5] -0.009
